Rows were chosen to be rich in hits. Some 4.7% of all compounds tested hit in one or more screens of this group.
TGFb SMAD3 inh – qHTS for Inhibitors of TGF-b. HepG2 CAGA-GFP TGF-b/SMAD3 reporter, GFP fluorescence, 18 h; TGF-beta stimulated, 500 pg/mL final. Potency, µM (top dose mostly 46.1 µM), actives largely listed as inhibitors. hit rate 1.2% among 410,000; further: nearly all actives have a fitted effect of over 65% in size
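Smad-responsive CAGA-GFP expression was quantified in HEPG2 cells exposed to compounds and 500 pg/mL final TGF-beta for 18 h at 37 degrees C; unstimulated wells defined full inhibition.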
D3 ag – qHTS of D3 Dopamine Receptor Agonist: qHTS | D(3) dopamine receptor (Homo sapiens), P35462 | D3R DiscoveRx beta-arrestin cells, luminescence, 90 min | max activation, % | hit rate 0.58% among 410,000 | AID 652048, 2013; in the data active means max activation above about 30%
Target sequence (P35462 whole entry, looked up): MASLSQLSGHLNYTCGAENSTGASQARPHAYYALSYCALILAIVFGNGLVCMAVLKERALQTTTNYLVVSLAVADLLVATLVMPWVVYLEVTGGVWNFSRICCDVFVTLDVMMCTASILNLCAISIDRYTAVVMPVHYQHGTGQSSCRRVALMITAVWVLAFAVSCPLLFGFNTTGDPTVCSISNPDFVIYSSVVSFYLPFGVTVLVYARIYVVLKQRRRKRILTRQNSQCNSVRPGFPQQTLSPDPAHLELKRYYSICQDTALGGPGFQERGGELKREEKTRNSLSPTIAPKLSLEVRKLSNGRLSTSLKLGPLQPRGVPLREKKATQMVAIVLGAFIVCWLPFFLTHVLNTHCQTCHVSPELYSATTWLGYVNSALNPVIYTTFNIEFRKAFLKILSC
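Agonist-mode cell screen: cells plated at 1500/well and incubated overnight at 37 °C, then exposed to library compounds for 90 min at 37 °C. Detection reagent was added for 30–60 min at room temperature, and luminescence was read.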
ATXN viability – Viability Counterscreen for Primary qHTS for Inhibitors of ATXN expression; S2 cells (HEK-293 line with an ATXN2-luciferase reporter) viability, CellTiter-Fluor protease fluorescence, 24 h; AID 651635, 2014; Potency, µM (titrated, usually from 56.7 µM), most hits filed as cytotoxic; hit rate 0.49% among 400,000; further: nearly all actives have a fitted effect of over 40% in size
HepG2 tox – qHTS for Inhibitors of TGF-b: Cytotox Counterscreen; HepG2 CAGA-GFP viability, ATP luminescence, 18 h; Potency, µM (highest dose often 46.1 µM), actives largely listed as cytotoxic; hit rate 0.76% among 410,000; AID 588856, 2011
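CellTiter-Glo luminescence gave cytotoxicity after 18 hours at 37 degrees C. The cells were HepG2 CAGA-GFP in 1% FBS DMEM, stimulated with 500 pg/mL TGF-beta after compound addition. %Activity was normalised to no-cell wells (complete cell-killing) and DMSO (no toxicity), and curves were fitted and classified.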
DRD3 antagonist – qHTS of D3 Dopamine Receptor Antagonist: qHTS. D(3) dopamine receptor (Homo sapiens), P35462. D3R cells, DiscoveRx beta-arrestin luminescence, antagonist mode; stronger effect = lower value. max response, negative = inhibition, %. hit rate 2.5% among 360,000; in the data active means max response below about -50%; inconclusive means no clear call, values can overlap the other calls
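Cells expressing the human receptor were seeded at 1500 cells/well, incubated overnight at 37 degrees C in 5% CO2, then exposed to library compounds with dopamine controls for 90 minutes at 37 degrees C before luminescent detection.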
ATXN2 expr inh – Primary qHTS for Inhibitors of ATXN expression | hit rate 0.72% among 360,000 | AID 1745845, 2022 | Potency, µM (titrated, usually from 57 µM), hits mostly inhibitors | HEK-293 ATXN2-luciferase reporter, luminescence, 24 h; further: nearly all actives have a fitted effect of over 55% in size
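ATXN2-luciferase reporter cells (luciferase flanked by upstream and downstream ATXN2 gene portions) were treated 24 h at 37 °C with compounds at up to 57 uM. SteadyGlo luminescence gave expression; GF-AFC fluorescence gave viability.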
A number is an active result; - = inactive; ? = inconclusive; . = no result given. Unless noted, the call rests on the fitted dose curve; in most records, active means well fitted curve in the direction sought with a large enough effect; inconclusive means small, poorly fitted or top-dose-only effect, or another doubt; inactive means no such curve, though single readings can be large; an effect the other way counts as inactive or inconclusive.

SMILES	TGFb SMAD3 inh	D3 ag	ATXN viability	HepG2 tox	DRD3 antagonist	ATXN2 expr inh
O=C(Nc1ccccc1)N1C2CCC1CC(O)(c1cccnc1)C2 (stereo unspecified)	?	-	-	-	-	-
COc1cc(/C=N/N=C2/C(=O)Nc3ccccc32)cc(OC)c1O	?	-	-	-	-84	-
Fc1ccc(-c2csc(=Nc3cccc(C(F)(F)F)c3)n2Cc2ccc3c(c2)OCO3)cc1	?	-	-	-	.	-
COc1ccccc1NC(=O)NCC1(N(C)C)CCCCC1	-	-	-	-	-82	-
Cc1c(Cl)cccc1NC(=O)CCS(=O)(=O)c1cccc2nsnc12	-	-	-	-	.	-
COc1ccc(NC(=O)/C(Cl)=C(/Cl)S(=O)(=O)Cc2ccccc2)cn1	?	-	14µM	6.3µM	-	13µM
O=C(Nc1cc(Cl)cc(Cl)c1)c1ccc(F)c(S(=O)(=O)NC2CCCCC2)c1	?	-	?	-	.	?
Cc1ccc(S(=O)(=O)c2nnn3c2nc(Nc2ccc(C(C)C)cc2)c2sccc23)cc1C	-	-	.	-	.	.
O=C1CC(CC(=O)N2CC3CCCC2C3)(c2cccc(F)c2)C(=O)N1Cc1cccnc1 (stereo unspecified)	.	.	-	.	.	.
COc1ccc(CN2[C@@H](CC(=O)O)c3cc(C(F)(F)F)ccc3S2(=O)=O)cc1	-	-	-	-	-	-
COc1cccc(OC)c1OCC(O)CN1CCN(c2ccc(F)cc2)CC1 (stereo unspecified)	-	-	?	-	-77.1	?
COc1ccc(C(=O)CCN2CCCCCC2)cc1	?	-	?	-	-54	?
O=C1CC(c2ccco2)CC(O)=C1C=Nc1cc(Cl)ccc1O (stereo unspecified)	-	-	-	-	-	-
CCOC(=O)[C@H]1[C@H]2COc3ccc(Br)cc3[C@@H]2N2C(=O)c3cc(OC)c(OC)cc3NC(=O)[C@@]12C	-	-	-	-	-	-
Cc1cccc(NC(=S)NNC(=O)c2ccc3c(c2)OCO3)c1	-	-	-	-	-59.1	-
S=c1[nH]nc(-c2ccco2)n1Cc1ccccc1	-	-	-	-	-81	-
CN(C)CCNC(=O)c1cccc2nc3cccc(F)c3nc12	?	-	?	-	-	8.9µM
CN(C)c1ccc(CNC(=O)CCC(=O)N2Cc3ccccc3Oc3ncccc32)cc1	-	-	-	-	.	-
S=c1[nH]nc(-c2ccc(Br)o2)n1Cc1ccccc1	-	-	-	-	-82	-
COc1ccc2nc(NC(=O)c3ccoc3C)sc2c1	?	-	?	7.94µM	-	?
CCC1CCCCN1C(=O)CCCOc1ccccc1 (stereo unspecified)	-	-	-	-	-	-
COc1ccc(C(=O)Nc2cccc(N(C)S(C)(=O)=O)c2)cc1OC	-	-	-	-	-	-
CN(C)S(=O)(=O)c1cccc2c1C(=O)c1ccccc1C2=O	-	-	-	-	-	-
CNc1cc(C(=O)O)nc2ccccc12	?	.	.	-	.	.
Cc1cc(=O)oc2cc(O[C@@H]3SC[C@@H](O)[C@H](O)[C@H]3O)ccc12	.	.	-	.	.	-
SMILES	TGFb SMAD3 inh	D3 ag	ATXN viability	HepG2 tox	DRD3 antagonist	ATXN2 expr inh
Cc1c(NC(=O)c2cccs2)cccc1-c1nc2cc(Cl)ccc2o1	?	-	-	-	.	-
CC1=C(C(=O)O)N2C(=O)[C@@H](NC(=O)[C@H](N)C3=CCC=CC3)[C@H]2SC1	.	-	-	.	.	-
Cc1ccnc2c1ccc1cccnc12	-	-	?	-	-95	?
CCn1c(-c2ccccn2)nc2cc(S(=O)(=O)N(C)C)ccc21	-	-	-	-	-	-
Oc1cc(O)cc(C=Cc2ccc(O)c(O)c2)c1	.	.	.	.	.	-
COc1ccc(NC2=Nc3ccccc3N3C2=Nc2c(c(C)nn2-c2ccc(C)cc2)C3c2cccnc2)cc1 (stereo unspecified)	-	-	-	-	-	-
CC1CCCCN1CCCNC(=O)c1ccc(Br)cc1 (stereo unspecified)	-	-	-	-	-65.0	-
O=C(NCCCN1CCOCC1)c1ccccc1N1C(=O)[C@@H]2Cc3c([nH]c4ccccc34)C(c3ccc(F)cc3)N2C1=O (stereo partly specified)	-	33	-	-	-	-
OCCN(CCCn1c(C(F)(F)F)nc2ccccc21)c1nc(CN2CCCCC2)cs1	-	-	-	-	-	-
Cc1ccc(OCCCCN2CCc3ccccc3C2)cc1	-	-	-	-	-100	-
COCCNC(=O)C1(C)CCCN(CCC(=O)c2ccc(Br)cc2)C1 (stereo unspecified)	15.8µM	-	?	12.6µM	-	-
Cc1nc(NCc2cnn(C)c2C)sc1-c1ccn(CC2COc3ccccc3O2)n1 (stereo unspecified)	.	.	-	.	.	.
COCc1c(C(=O)N2CCN(CCOc3ccccc3)CC2)oc2ccccc12	?	87.8	-	-	-	-
COc1ccccc1-n1cc(C(=O)NCCN2Cc3ccccc3OC(c3ccsc3)C2)cn1 (stereo unspecified)	.	.	-	.	.	.
Cn1c(=O)cc(N2CCN(C(=O)c3ccco3)CC2)[nH]c1=O	-	-	-	-	-113	-
Cc1cc2ncn(/N=C/c3ccc([N+](=O)[O-])s3)c2cc1C	-	-	-	-	-	-
COc1c(Cl)cc(Cl)cc1C(=O)Nc1cccc(-c2nc3ccccc3o2)c1C	-	-	-	-	.	-
Cc1ccc(C(=O)N2CCCC(N3CCN(c4cccc(C(F)(F)F)c4)CC3)C2)s1 (stereo unspecified)	11.2µM	-	?	-	-	.
COc1ccc(CC(N)c2csc(NC(=O)CCc3ccccc3)n2)cc1 (stereo unspecified)	?	-	-	-	-	?
O=C(Nc1ccc(Nc2ccccc2)cc1)C(Cl)Cl	13µM	-	?	-	-	-
O=C(C[n+]1ccccc1Cl)c1ccc(Br)cc1	-	.	.	-	.	.
CC1CCC(NC(=O)CCc2cn(Cc3ccccc3Cl)c3ccccc23)CC1 (stereo unspecified)	16µM	-	.	-	.	.
O=C1N[C@@H](c2ccccc2)COC(=O)[C@@H](Cc2ccc(F)cc2)C/C=C\C[C@H]1CC(=O)N(CCO)Cc1ccccc1	?	-	?	-	-	?
NC1=C(Cl)C(=O)c2ccc(S(N)(=O)=O)cc2C1=O	?	-	3.55µM	0.562µM	?	3.55µM
CC(=O)N1N=C(c2cccc([N+](=O)[O-])c2)OC1c1ccccc1Cl (stereo unspecified)	-	-	-	-	-59.6	-
O=C(NC(=S)N(Cc1ccccc1)Cc1ccccc1)c1ccccc1F	?	-	-	-	-69	-
CCOc1ccccc1N1CCN(C(=O)c2cc[n+]([O-])cc2)CC1	-	-	-	-	-63.1	-
Cc1sc2ncnc(N3CCC(C(=O)Nc4cc(S(C)(=O)=O)ccc4Cl)CC3)c2c1C	-	-	?	-	-	-
